Compound activity as filed in PubChem.
LmPK inh: blocks Leishmania mexicana pyruvate kinase activity; hit rate 0.37% among 290,000; purified LmPK, Kinase-Glo ATP luminescence, 1 h; Q27686; Potency, µM (highest dose often 57.5 µM), most hits filed as inhibitors
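ATP generated from ADP (0.1 mM) and PEP (0.5 mM) by 0.1 nM LmPK over 1 h at room temperature (pH 7.2 imidazole buffer) was detected by coupled luciferase luminescence. Values were normalized to uninhibited and no-enzyme wells.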
Cycloheximide cs: counter-screen for Shiga toxin inhibitors: cycloheximide protein synthesis inhibition | cell reporter, cycloheximide protein synthesis inhibition counterscreen | max response, % | hit rate 12% among 300,000; in the data active = max response mostly above about 13%, no sharp cut-off; inactive = mostly below about 14%; note: read at 38.3 µM for the half of the compounds with a filed dose
Giardia FBPA inh: Giardia lamblia aldolase inhibition | Potency, µM (titrated, usually from 59.6 µM), most hits filed as inhibitors | A8B2U2 | purified Giardia FBPA | hit rate 0.71% among 290,000; note: nearly all actives have a fitted effect of over 55% in size
Target sequence (A8B2U2 whole entry, looked up): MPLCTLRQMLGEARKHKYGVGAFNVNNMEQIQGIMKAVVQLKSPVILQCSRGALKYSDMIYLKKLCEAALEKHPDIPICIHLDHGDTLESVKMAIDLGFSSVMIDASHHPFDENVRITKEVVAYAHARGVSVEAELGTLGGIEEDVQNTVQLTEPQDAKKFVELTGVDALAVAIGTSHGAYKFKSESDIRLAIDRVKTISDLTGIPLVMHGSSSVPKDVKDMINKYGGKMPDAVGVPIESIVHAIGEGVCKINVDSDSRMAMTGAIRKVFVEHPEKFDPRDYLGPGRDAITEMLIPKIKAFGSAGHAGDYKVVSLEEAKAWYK
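40 nM FBPA preincubated 10 min at RT with compound (up to 57.5 uM final), then substrate plus GAPDH/TPI/NAD/arsenate coupling and diaphorase/resazurin added. Fluorescence read after 20 min at RT, 525/598 nm.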
Shiga inhibitor: inhibitors of Shiga toxin in Vero cells; Vero cells, Shiga toxin protein synthesis inhibition reporter; inhibition, % at 38.7 µM; hit rate 9.2% among 290,000; AID 2315; in the data active = inhibition mostly above about 28%, no sharp cut-off; inactive = mostly below about 43%
Sm TGR inh: inhibitors of Schistosoma mansoni thioredoxin glutathione reductase; purified TGR, DTNB reduction, TNB absorbance 405 nm; Q962Y6; hit rate 3% among 360,000; Potency, µM (series often up to 114 µM), hits mostly inhibitors; note: nearly all actives have a fitted effect of over 60% in size
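Kinetic colorimetric format: TGR-catalysed, NADPH-driven DTNB reduction monitored via TNB absorbance. Enzyme dispensed at 20 nM; compound exposure 15 min at room temperature before reaction start.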
TbPYK inhibitor: inhibitors of Trypanosoma brucei pyruvate kinase; TbPYK enzyme, Kinase-Glo Plus ATP luminescence, 45 min; Potency, µM (top dose mostly 76.8 µM), most hits filed as inhibitors; hit rate 0.12% among 410,000; Q57TT1; note: nearly all actives have a fitted effect of over 50% in size
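T. brucei PYK with substrate was exposed to pin-transferred compounds across a concentration series, then started with 130 uM ADP (final). After 45 min at room temperature, Kinase-Glo Plus luminescence was read, normalized and curve-fitted.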
Of the large screens only hits and unclear results are named; the others gave an inactive call. Shown is part of a subset that was picked to be rich in hits. Unless noted, calls come from the whole dose curve; as a rule, active = well fitted curve in the direction sought with a large enough effect; inconclusive = small, poorly fitted or top-dose-only effect, or another doubt; inactive = no such curve, though single readings can be large; an effect the other way counts as inactive or inconclusive.

O=C(c1cc(COc2cccc(C(F)(F)F)c2)on1)N1CCc2ccccc2C1	none (no result: LmPK inh, Cycloheximide cs, Giardia FBPA inh, Shiga inhibitor, Sm TGR inh)
COc1cccc(C2/C(=C(\O)c3ccc4c(c3)OCCO4)C(=O)C(=O)N2c2nnc(C)s2)c1 (centres undefined)	none (no result: Giardia FBPA inh)
Cc1cccc2c1c(N=NC(N)=S)c(O)n2C1OC(CO)C(O)C(O)C1O (centres undefined)	Giardia FBPA inh inconclusive
O=C(/C=C/c1ccccc1)c1ccc(O[C@H]2OC(CO)C(O)C(O)C2O)cc1O (some centres undefined)	none (no result: LmPK inh, Cycloheximide cs, Shiga inhibitor, Sm TGR inh, TbPYK inhibitor)
C/C(=N\Nc1ncc(Cl)cc1Cl)c1ccc(C#N)cc1	LmPK inh inconclusive
CC(C)Sc1ncnc2c1oc1ccccc12	Cycloheximide cs 32, Shiga inhibitor 85
CCCc1ccc(C(C)NC(=O)c2cnccn2)cc1 (centres undefined)	none
CC(=O)Nc1ccccc1C(=O)C(=O)Nc1ccc(F)c(Cl)c1	Cycloheximide cs 19.5
C/C=C/c1ccc(OCCSc2nc(C)cc(=O)[nH]2)c(OC)c1	Cycloheximide cs 24, Shiga inhibitor 77
CCN(CC)CCNc1nc(-c2ccco2)c2c(c1C#N)CC(C)(C)OC2	none
Cc1ccc(COc2ccc(Br)cc2/C=N/O)cc1	Cycloheximide cs 31
O=C1NC(=Nc2ccccc2)/C(=C/c2ccco2)S1	Sm TGR inh 50µM
COc1ccc(NC(=O)Nc2nnc(Cc3ccc(OC)c(OC)c3)s2)cc1	none
O=C(Nc1cccc(C(F)(F)F)c1)c1cc(S(=O)(=O)N2CCCC2)c[nH]1	none (no result: LmPK inh, Cycloheximide cs, Giardia FBPA inh, Shiga inhibitor)
O=C(O)C1CC(=O)N(CCOc2ccccc2)C1 (centres undefined)	none
COc1ccc(/C=N/NC(=O)c2sc3nc(C)cc(C)c3c2N)cc1	none
CCc1nc2sc3ccccc3c(=O)c2c(=O)n1Cc1ccco1	Sm TGR inh 35µM, TbPYK inhibitor inconclusive
O/N=C/c1cc(Cl)ccc1OCc1ccccc1Cl	none
O=CN1CCN(C(=S)Nc2ccc(OC(F)F)cc2)CC1	none
CC1CCN(C(=O)COc2ccc(S(=O)(=O)N3CCOCC3)cc2)CC1	none (no result: LmPK inh, Cycloheximide cs, Giardia FBPA inh, Shiga inhibitor)
CN1C(=O)C(=Cc2coc3ccccc3c2=O)C(=O)N(C)C1=O	Cycloheximide cs 20, Sm TGR inh 10µM, TbPYK inhibitor inconclusive
CCCCc1c(O)nc(SCC(=O)N2CCCCC2)[nH]c1=O	Cycloheximide cs 17
Cn1c(-c2ccc(Br)o2)nc2cc(Br)ccc21	Cycloheximide cs 52, Shiga inhibitor 104, Sm TGR inh 13µM, TbPYK inhibitor inconclusive
CC(C)(C)c1nnc(NC(=O)Cc2ccccc2[N+](=O)[O-])s1	none
CC(C)=CC(=O)Nc1nc2ccc([N+](=O)[O-])cc2s1	Cycloheximide cs 44, Shiga inhibitor 55
Cc1ccc(NC(=O)N2CCCCCC2)cc1C	Cycloheximide cs 44.3, Shiga inhibitor 69.0 (no result: Giardia FBPA inh)
O=C(Nc1ccc(-c2cn3ccccc3n2)cc1)c1cccs1	Cycloheximide cs 33, Shiga inhibitor 54
CSCCC(=O)N1CCC(n2nccc2NC(=O)CCCc2ccccc2)CC1	Cycloheximide cs 17 (no result: Giardia FBPA inh)
Cc1nnc(N2C(=O)C(O)=C(C(=O)c3ccco3)C2c2ccc(F)cc2)s1 (centres undefined)	none
O=C(NCc1cccnc1)/C(=C\c1ccc(-c2ccc(Br)cc2)o1)S(=O)(=O)c1ccccc1	Sm TGR inh 50µM
O=S(=O)(c1cccc(-c2csc(-c3cccnc3)n2)c1)N1CCCCC1	none
COCCOC(=O)c1c(C)oc2c1cc(NS(=O)(=O)c1ccc(Cl)c(C)c1)c1ccccc12	none (no result: LmPK inh, Cycloheximide cs, Giardia FBPA inh, Shiga inhibitor)
Nc1nnc(COc2ccc(Br)cc2Br)s1	Cycloheximide cs 21.1, Shiga inhibitor 91.7
Cc1ccc2c(c1)c1c3n2CCN(CCC#N)C3CCC1 (centres undefined)	none (no result: LmPK inh, Cycloheximide cs, Giardia FBPA inh, Shiga inhibitor, Sm TGR inh)
Cc1cccc(-c2nc(CS(=O)CC(=O)NC3CCCC3)c(C)o2)c1 (centres undefined)	Sm TGR inh 12.6µM
COc1ccc(S[C@@H](CCN2CC[C@H](O)CCC2=O)c2ccccc2)cc1	none (no result: LmPK inh, Cycloheximide cs, Giardia FBPA inh, Shiga inhibitor)
O=C(Nc1ccccc1)N1CC=C(c2ccccc2)CC1	Cycloheximide cs 36, Shiga inhibitor 80, Sm TGR inh inconclusive (no result: TbPYK inhibitor)
O=C(Cc1csc(N2CCOCC2)n1)N/N=C/c1ccc(O)c(O)c1O	Giardia FBPA inh 7.9µM, Sm TGR inh inconclusive
CCOC(=O)c1ccc(NC(=O)C2CCCN(c3ccc(Sc4ccc(C)cc4)nn3)C2)cc1 (centres undefined)	none (no result: LmPK inh, Cycloheximide cs, Giardia FBPA inh, Shiga inhibitor)
CN(Cc1ccccc1)C(=O)Cn1c(=O)c2cccn2c2ccc(F)cc21	none (no result: LmPK inh, Cycloheximide cs, Giardia FBPA inh, Shiga inhibitor)
COc1cccc(C2=C(C(C)=O)Sc3nncn3N2C(C)=O)c1	Sm TGR inh inconclusive (no result: LmPK inh, Cycloheximide cs, Giardia FBPA inh, Shiga inhibitor)
COC(=O)CCCC1=CC2=C(c3ccccc3)C(=O)C(C)(OC(=O)C3CCCC3)C(=O)C2=CN1Cc1ccc(OC)cc1 (centres undefined)	Giardia FBPA inh inconclusive, Sm TGR inh 22µM
O=C1NCCN(Cc2ccc(F)cc2)C1CC(=O)N1CC=C(c2ccccc2)CC1 (centres undefined)	Sm TGR inh 35µM
CC(C)C[C@@H](C(=O)N[C@@H](Cc1c[nH]c2ccccc12)C(N)=O)N1C[C@]2(CCCN2C(=O)[C@H](Cc2ccccc2)NC(=O)[C@H](Cc2ccccc2)NC(=O)[C@H](CCC(N)=O)NC(=O)[C@H](CCC(N)=O)NC(=O)[C@@H]2CCCN2C(=O)[C@H](CCCCN)NC(=O)[C@@H]2CCCN2C(=O)[C@@H](N)CCCNC(=N)N)CC1=O	none (no result: LmPK inh, Sm TGR inh, TbPYK inhibitor)
COC(=O)CCCC1=CC2=C(c3ccccc3)C(=O)C(C)(OC(=O)C3CCCC3)C(=O)C2=CN1Cc1ccc2c(c1)OCO2 (centres undefined)	Giardia FBPA inh inconclusive, Sm TGR inh 18µM
Cc1cc(C)cc(NC(=O)CSc2nccn2Cc2ccco2)c1	Cycloheximide cs 22 (no result: Giardia FBPA inh)
O=C(NCCc1ccccc1)c1cccc(N2CCCC2=O)c1	Cycloheximide cs 33, Shiga inhibitor 30 (no result: Giardia FBPA inh)
